Source: patent US20210230599, “STEM-LOOP COMPOSITIONS AND METHODS FOR INHIBITING INTERLEUKIN-8” (VITRISA THERAPEUTICS, INC., published 2021)

These sequences were tested against Interleukin-8 (IL8, CXCL8), C-terminal His-tagged (Homo sapiens, UniProt P10145 SEQ:1-72) (assay: competition; competition TR-FRET; G18A). Conditions: tags: C-terminal 6xHis (Sino Biological); ssRNA; 2'-F G, 2'-OMe A/C/U, 5' C6NH2, 3' idT.
Description: To better understand the sequence requirements and to confirm the stem structures of members of the Aptamer 3 family as determined from sequence covariation analysis from both the primary and secondary (degenerate) selections, a series of variants which included mutations and deletions to the predicted stems were synthesized and screened (Table 24). Activity of each of these variants were tested using a time resolved competition TR-FRET assay in which the labeled parent Aptamer 3 was competed with increasing concentrations of unlabeled variants for binding to IL8 (FIG. 14). Briefly, 2-fold dilutions of thermally equilibrated aptamers were made in TR-FRET Buffer (50 mM MOPS, pH 7.4, 125 mM NaCl, 5 mM KCl, 50 μM CHAPS, 0.1 mg/mL BSA, 1 mM CaCl₂, and 1 mM MgCl₂). 5 μL of aptamer or control solution was added to 5 μl mix of 10 nM C-terminal His-tagged-IL8, 60 nM ALEXA FLUOR® 647-labeled Aptamer, and 5 nM anti-His-Eu (Perkin Elmer) in a black wall low volume 384 well plate (Greiner). For control, 5 μl of 1000-fold excess of unlabeled parent aptamer or 5 μl TR-FRET buffer alone was added to the mix of ALEXA FLUOR® 647-labeled aptamer, His-IL8, and anti-His-Eu. The plate was covered with a plate seal and subsequently incubated in the dark for 1 hour at room temperature. The plate was read on a Biotek CYTATION™ 5 plate reader. […]

Row | Sequence | binding signal
1 | UGAUGACGGUAGAUUACAGGUAGAGUGACCGCAUCU | ~5 fold worse than Aptamer 3
